Bioassay records: PubChem BioAssay, several laboratories
Hits are enriched below; roughly 27% of the tested compounds scored in any of these assays.
CYP2C9 act – activators of human CYP2C9 | P11712 | recombinant CYP2C9, luciferin-H conversion, luminescence; hits give high values; factor 1 = untreated enzyme, 0 = blocked | activation factor at 5 µM | hit rate 1.4% among 96,000;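 active = activation factor of 2 or more for CYP2C9 at a 5 µM dose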;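 also: 0 = sulfaphenazole-blocked wells and 1 = vehicle-only wells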
CYP2C19 act – cytochrome P450 2C19 (human) activation; P33261; recombinant CYP2C19, luciferin-H EGE luminescence; hits give high values; 0 = fully inhibited enzyme, 1 = untreated enzyme; activation factor at 5 µM; 96,000 tested, under 10 active;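 active = activation factor of at least 2 at 5 µM in the primary screen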;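 also: 0 = wells with 2.5 mM tranylcypromine and 1 = vehicle-only wells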
Target sequence (P33261 whole entry, looked up): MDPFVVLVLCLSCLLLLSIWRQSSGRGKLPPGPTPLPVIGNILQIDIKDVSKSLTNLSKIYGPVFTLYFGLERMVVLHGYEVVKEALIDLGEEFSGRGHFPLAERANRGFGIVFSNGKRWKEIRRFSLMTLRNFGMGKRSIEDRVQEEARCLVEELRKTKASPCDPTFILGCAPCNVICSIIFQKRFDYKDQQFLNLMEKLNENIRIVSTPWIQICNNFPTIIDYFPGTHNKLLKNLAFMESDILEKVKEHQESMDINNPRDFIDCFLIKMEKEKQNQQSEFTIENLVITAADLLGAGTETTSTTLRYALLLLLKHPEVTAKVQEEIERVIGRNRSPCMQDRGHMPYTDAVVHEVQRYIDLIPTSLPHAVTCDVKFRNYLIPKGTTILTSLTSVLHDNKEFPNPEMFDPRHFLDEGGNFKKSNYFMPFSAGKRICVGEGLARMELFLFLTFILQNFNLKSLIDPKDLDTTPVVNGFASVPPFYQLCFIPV
CYP2C19 inhib – human CYP2C19 inhibition; hit rate 21% among 96,000; CYP2C19 Supersomes, luciferin-H EGE luminescence, 30 min; inhibition, % at 5 µM; AID 778;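 active = CYP2C19 inhibition above a set limit at 5 µM in the primary screen, cut at about 50% in these data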;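 also: plate controls were negative control wells for no effect and 2.5 mM tranylcypromine positive control for full effect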
CYP2C9 inhib – human CYP2C9 inhibition. P11712. CYP2C9 Supersomes, luciferin-H conversion, luminescence. inhibition, % at 5 µM. hit rate 20% among 96,000. AID 777;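 active = blocking of liver enzyme CYP2C9 beyond about 50% at 5 µM, limit read from the data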
sEH inh – soluble epoxide hydrolase (human) inhibition; P34913; recombinant human sEH enzymatic activity assay; inhibition, % at 2 µM; hit rate 0.34% among 91,000; in the data active = inhibition above about 80%
sEH act – increases human soluble epoxide hydrolase activity | activation, % at 2 µM | purified human sEH enzymatic activity, activator screen | P34913 | hit rate 0.04% among 91,000; in the data active = activation above about 37%
* marks the source's active call; other numbers are inactive results; nt = no result given.

SMILES	CYP2C9 act	CYP2C19 act	CYP2C19 inhib	CYP2C9 inhib	sEH inh	sEH act
O=C1CC(c2cccc(Cl)c2)Cc2nc(N3CCN(c4ccccc4)CC3)ncc21 (stereo not drawn)	0.7	0.9	8.5	34.0	-21.9	16.7
FC(F)(F)c1cccc(Cn2nnnc2-c2ccc(Cl)cc2)c1	0.4	0.1	92.3*	61.3*	11.9	-9.4
Cc1ccc(-c2nnn(CC(=O)Nc3ccc4nn(-c5ccccc5)nc4c3)n2)o1	1	1	2.9	4.4	1.6	-0.1
COc1ccc(-c2nnc(SCc3ncc(-c4ccccc4)o3)o2)cc1	0.7	0.1	86.7*	28.5	-12.8	14.7
COc1cc(-c2c(C#N)c(N)nc3c2CCCC3)cc(OC)c1OC	nt	nt	nt	nt	0.3	1.7
Cc1noc(C)c1COC(=O)CCCOc1ccc(Cl)cc1Cl	0.2	0.2	84.3*	80.3*	9.2	-8.3
OC(Cn1nnc2ccccc21)Cn1c(C(F)(F)F)nc2ccccc21 (stereo not drawn)	0.4	0.7	34.9	57.3*	5.2	-5.0
O=C(NCc1ccccc1)C1CC2CCCC(C1)C2=O (stereo not drawn)	1.1	1	-4.1	-7.9	6.0	-3.6
CCCN(CCC)C(=O)c1c(C)[nH]c(C(=O)OCC)c1C	0.9	1	-0.8	11.4	-11.8	11.7
Cc1ccc(C(C)n2cc(C(=O)NCc3ccncc3)nn2)cc1 (stereo not drawn)	0.1	0.6	43.1	88.7*	-2.6	5.4
COc1cc2c(cc1OC)C(c1ccccc1O)N(C1CC(=O)N(c3ccccc3)C1=O)CC2 (stereo not drawn)	0.8	1.1	-6.3	16.8	6.6	-5.4
CCCN1CCN(C(=O)c2cn(CC(C)C)c(=O)c3cc(OC)c(OC)cc23)CC1	0.9	1.1	-6.1	10.8	-3.9	3.0
C/C(=N\N=C(/N)SC1CC(=O)N(c2cccc(Cl)c2)C1=O)c1cccs1 (stereo not drawn)	0.4	1	-4.7	60.7*	-14.7	15.5
Cc1onc(-c2ccccc2Cl)c1C(=O)OCC(=O)N1CCCc2ccccc21	0	0.1	93.5*	95.8*	nt	nt
CCCn1c(=O)c(C(=O)NCc2ccc(OC)c(OC)c2)c(O)c2ccccc21	0.1	0.6	38.8	87.1*	-0.2	0.6
Cc1cc(NC(=O)CSc2nc(C3CCCCC3)nc3ccccc23)no1	0.7	0.8	23.3	25.4	9.3	-9.0
CCOC(=O)c1c(-c2ccc(C)s2)csc1NC(=O)c1cccs1	0.9	1.2	-17.3	10.5	-0.9	0.2
O=C(NCc1cccs1)C1CC(=O)N(c2ccccc2)C1 (stereo not drawn)	1.1	0.8	22.1	-14.1	5.6	-1.9
Cc1ccc(NS(=O)(=O)c2ccc(NS(=O)(=O)c3cccs3)cc2)cc1	0.1	0.5	49.6	86.7*	17.0	-16.6
O=C(COc1ccc(Cl)cc1Cl)N/N=C/CCc1ccccc1	1	0.6	37.1	-1.8	15.2	-13.7
Cc1cc(NC(=O)CSc2nnc(-c3c[nH]c4ccccc34)n2-c2ccc(Cl)cc2)no1	1.2	1.1	-11.6	-24.9	-18.9	16.6
O=C(Nc1ccc(O)c(C(=O)O)c1)c1ccc2c(c1)C(=O)N(CC1CCCO1)C2=O (stereo not drawn)	0.3	1	1.5	65.5*	nt	nt
CC(C)Nc1nc(NC(C)C)nc(OCCOC(=O)Nc2ccccc2)n1	0.7	0.7	30.4	29.8	0.7	-0.5
COc1ccc(-n2c(O)cnc2Nc2nc(C)cc(C)n2)cc1OC	1	1	1.9	2.4	-7.0	5.0
CC(C)[C@H](NS(=O)(=O)c1ccccc1)C(=O)OCn1nnc2ccccc2c1=O	0.8	0.6	36.7	17.9	9.5	-9.9
SMILES	CYP2C9 act	CYP2C19 act	CYP2C19 inhib	CYP2C9 inhib	sEH inh	sEH act
Cc1ccc(NC(=O)CCSc2nnnn2-c2ccc3c(c2)OCO3)cc1C	0.5	0.3	74.0*	49.1	26.0	-25.9
CCSc1nc(N)c(C#N)c(-c2ccccc2Cl)c1C#N	0.7	1.1	-5.7	32.5	-7.8	9.3
CC1=CC(C)(C)N(C(=O)C(C)N2C(=O)c3ccccc3C2=O)c2ccc(C)cc21 (stereo not drawn)	0.9	0.2	82.9*	7.2	-12.9	8.1
O=C(NC1CCCCC1)c1ccc(S(=O)(=O)N2CCCCC2)cc1	nt	nt	nt	nt	20.7	-19.5
CCCCCCc1nnc(N)s1	0.7	0.7	25.4	27.7	-4.7	1.0
COc1ccccc1NC(=O)C1CCCN(c2nc(C)cc(C)n2)C1 (stereo not drawn)	nt	nt	nt	nt	-4.7	4.4
CCOc1ccccc1OCCCC(=O)Nc1ccc(OC)nc1	1.7	0.6	43.6	-74.4	nt	nt
CSCCC1NC2(C(=O)Nc3c(C)cc(Cl)cc32)[C@@H]2C(=O)N(C3CCCC3)C(=O)[C@H]12 (stereo partly drawn)	0.4	0.5	49.8	60.0*	10.2	-7.1
CCCNc1c(N)n(-c2ccccc2)c(=O)[nH]c1=O	1.1	1.1	-5.7	-8.6	9.1	-11.5
CCS(=O)(=O)Nc1ccc(Cc2ccncc2)cc1	0.1	0.1	92.8*	94.8*	-0.3	-1.5
Cc1noc(C)c1S(=O)(=O)N1CCCC(C(=O)Nc2cccnc2)C1 (stereo not drawn)	1	1	3.5	1.8	5.8	-3.8
COC(=O)c1ccccc1OCC(=O)NC1CCCCC1	0.5	0.4	64.2*	49.0	0.5	-0.9
COc1ccc(C2CCCN2C(=O)Nc2ccc(Cl)cc2)cc1OC (stereo not drawn)	0.5	0.3	72.8*	49.4	95.0*	-95.1
O=C1NC(c2ccccc2)C(C(=O)c2cccs2)=C1O (stereo not drawn)	1	1	-1.5	-0.1	-13.4	12.2
O=C1c2ccccc2NC2(CCCCC2)N1c1ccc(O)cc1	0.4	0.7	31.8	55.8*	8.6	-6.3
CN1C=CC2=C(C#N)C(N)C(C#N)(C#N)[C@H](c3ccccc3)[C@H]2C1 (stereo partly drawn)	nt	nt	nt	nt	-18.3	17.4
CC12CCC(C(=O)N3CCCc4ccccc43)(CC1=O)C2(C)C (stereo not drawn)	1	0.6	43.9	4.8	-4.5	3.2
CCCCCCNc1c([N+](=O)[O-])cc(C)cc1[N+](=O)[O-]	nt	nt	nt	nt	2.7	-4.7
Cc1onc(-c2c(F)cccc2Cl)c1C(=O)N1C=CC(C(F)(F)Cl)=NCC1	0.7	0.4	57.6*	29.3	-6.0	9.1
CCOC(=O)c1c(NC(=O)CSc2nnc(CNc3ccc(OC)cc3)n2C)sc(C)c1C	0.2	0.7	31.9	76.9*	8.0	-9.2
Cn1c(SCC(=O)c2ccccc2F)nnc1C1CC1	1	0.9	11.4	2.0	6.0	-5.8
CCC(C)NC(=O)C1(C)CCC(=O)N1Cc1ccccc1OC (stereo not drawn)	1.2	1	0.8	-23.2	-10.7	6.9
O=C(NCCN1C(=O)C2C3C=CC(C3)C2C1=O)NCc1ccccc1 (stereo not drawn)	0.9	0.9	11.8	10.8	nt	nt
